Results on 14 compounds are retold here after PubChem BioAssay (NCI).

This is part of a sample that, as a whole, favours compounds with a hit. Of some 83,000 tested, about 20% had one in any assay.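 Negative percent growth values reflect cell death: -40 means 40% of the cells present at the start died, and -100 means all died.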 Calls of active or inactive are those of the source. Rule for the calls: active = growth percent below 10; inactive = the rest.

This assay concerns SR leukemia. Put plainly: NCI-60 one-dose screen, 48 h (100 = growth as untreated, 0 = no growth, -100 = all killed). To be noted: 10 µM unless noted.
Take `Cn1ccnc1C(=O)/C=C/c1ccc(NC(=O)Nc2ccc(Cl)cc2)cc1`: the growth is 32.6% (inactive).

`C#Cc1nc(C2=C(C)/C(=N/OCc3ccccc3)CC2)cs1`: the growth is -52.4% (active).

As to `COc1ccc(-n2c(SCC(=O)Nc3ccc(-c4nc5ccccc5[nH]4)cc3)nc3ccccc3c2=O)cc1`, the growth was -4.97% (active).

Regarding `COc1cc(OC)c(S(=O)(=O)NNC(=O)c2ccncc2)cc1C(=O)/C=C/c1ccc(C)cc1`, the growth is 21.9% (inactive).

Consider `COC(=O)C(C)NS(=O)(=O)/N=C1\NC(=O)NC1=C(Cl)Cl` (centres undefined), for which the growth was 93.2% (inactive).

As to `COc1ccc(C(=O)/C=C/c2ccc(Oc3nc(NCCO)nc(N4CCOCC4)n3)c(OC)c2)cc1`, the growth was 5.16% (active).

Turning to `NS(=O)(=O)c1cccc(Nc2nc(SCC(=O)c3ccc(Br)cc3)nc3ccccc23)c1`, the growth is 37.1% (inactive).

With `O=C(N/N=C/c1ccc([N+](=O)[O-])o1)c1[nH]c2ccc(Br)cc2c1-c1ccccc1`, the growth was 6.28% (active).

For the compound `O=C(N/N=C/c1cccs1)c1[nH]c2ccc(Br)cc2c1-c1ccccc1`, the growth was 6.19% (active).

Consider `COc1cc2cc(Oc3ccc(NC(=O)c4cccc(C(F)(F)F)c4)cc3)c(C)nc2cc1OCCN1CCCCC1`, for which the growth was -40.6% (active).

For `Cc1sc2c(c1C)c(=O)nc1c(-c3nc(-c4ccc(F)cc4)no3)n[nH]n12`, the growth was 97.6% (inactive).

For the compound `N#Cc1nc(-c2ccccc2)oc1N1CC[C@@H](CO)C1`, the growth is 84.6% (inactive).

In the case of `Cn1ccnc1C(=O)/C=C/c1ccc(NC(=O)Nc2ccc(F)cc2)cc1`, the growth was 3.97% (active).

With `COc1ccc(NC2=C(Cl)C(=O)C(C)=C(C)C2=O)cc1OC`, the growth is 84.5% (inactive).
